About 83,000 compounds went through this panel and 20% of them were active in at least one assay; those are over-represented in the sample as a whole.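 Results are percent growth after 48 hours of single-concentration exposure. 100 means growth as in untreated cells, lower positive values show inhibition; negative values down to -100 show cell death.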 A number with no mark means an inactive call. The source made the active and inactive calls. The calls were made as follows: active = growth percent below 10; inactive = the rest.
What was measured:
Experiment in all cases: NCI-60 one-dose screen, 48 h (100 = growth as untreated, 0 = no growth, -100 = all killed)
Details in all cases: 10 µM unless noted
RPMI-8226 leukemia = tested on: RPMI-8226 leukemia
OVCAR-8 ovarian = tested on: OVCAR-8 ovarian
OVCAR-5 ovarian = tested on: OVCAR-5 ovarian
OVCAR-4 ovarian = tested on: OVCAR-4 ovarian
SK-OV-3 ovarian = tested on: SK-OV-3 ovarian
IGROV1 ovarian = tested on: IGROV1 ovarian
OVCAR-3 ovarian = tested on: OVCAR-3 ovarian
HS 578T breast = tested on: HS 578T breast
NCI/ADR-RES ovarian = tested on: NCI/ADR-RES ovarian
SR leukemia = tested on: SR leukemia

Nc1nn2c(-c3cc4ccccc4oc3=O)ccnc2c1N=Nc1ccccc1
growth (RPMI-8226 leukemia): 105% | growth (OVCAR-8 ovarian): 42.2% | growth (OVCAR-5 ovarian): 82.3% | growth (OVCAR-4 ovarian): 96.6% | growth (SK-OV-3 ovarian): 60.1% | growth (IGROV1 ovarian): 47.5% | growth (OVCAR-3 ovarian): 82.7% | growth (HS 578T breast): 75.8% | growth (NCI/ADR-RES ovarian): 47.2%

CCCSc1nnc(-c2c(C)nc3sccn23)o1
growth (SR leukemia): 120% | growth (OVCAR-8 ovarian): 98.3% | growth (OVCAR-5 ovarian): 85.9% | growth (OVCAR-4 ovarian): 71.9% | growth (SK-OV-3 ovarian): 108% | growth (OVCAR-3 ovarian): 98.5% | growth (HS 578T breast): 79.6% | growth (NCI/ADR-RES ovarian): 83.5%

Cc1ccc(NC(=O)N/N=C/c2c[nH]c3ccccc23)c(C)c1
growth (SR leukemia): 12.3% | growth (OVCAR-8 ovarian): -23.7% (active) | growth (OVCAR-5 ovarian): 15.5% | growth (OVCAR-4 ovarian): 47.3% | growth (SK-OV-3 ovarian): 21.8% | growth (OVCAR-3 ovarian): -33.2% (active) | growth (HS 578T breast): 20.4% | growth (NCI/ADR-RES ovarian): 3.88% (active)

Oc1ccc(Cl)c(Nc2ncnc3c2cnn3CC(Cl)c2ccc(Br)cc2)c1 (stereo not drawn)
growth (SR leukemia): 55.3% | growth (OVCAR-8 ovarian): 54.9% | growth (OVCAR-5 ovarian): 49.6% | growth (OVCAR-4 ovarian): 57.8% | growth (SK-OV-3 ovarian): 49.2% | growth (IGROV1 ovarian): -2.62% (active) | growth (OVCAR-3 ovarian): 32.3% | growth (HS 578T breast): -17.7% (active) | growth (NCI/ADR-RES ovarian): 48%

COc1ccc2[nH]c(O)c(N=Nc3nc(-c4ccc(Cl)cc4)cs3)c2c1
growth (SR leukemia): 5.78% (active) | growth (OVCAR-8 ovarian): -64.4% (active) | growth (OVCAR-5 ovarian): 10.3% | growth (OVCAR-4 ovarian): -49.9% (active) | growth (SK-OV-3 ovarian): -38.4% (active) | growth (IGROV1 ovarian): -3.99% (active) | growth (OVCAR-3 ovarian): -90.4% (active) | growth (HS 578T breast): 9.33% (active) | growth (NCI/ADR-RES ovarian): -37.4% (active)

Cc1ccc(C2CC(c3ccc(NC(=O)Nc4ccccc4)cc3)=NN2c2ccc(S(C)(=O)=O)cc2)cc1 (stereo not drawn)
growth (SR leukemia): 15.5% | growth (OVCAR-8 ovarian): 7.91% (active) | growth (OVCAR-5 ovarian): -51.3% (active) | growth (OVCAR-4 ovarian): 17.6% | growth (SK-OV-3 ovarian): 26.8% | growth (IGROV1 ovarian): -28.1% (active) | growth (OVCAR-3 ovarian): -2.63% (active) | growth (HS 578T breast): 21.3% | growth (NCI/ADR-RES ovarian): -35.3% (active)

O=C1NC(=NC23CC4CC(CC(C4)C2)C3)N/C1=C\c1ccc2ncccc2c1
growth (RPMI-8226 leukemia): -31.1% (active) | growth (OVCAR-8 ovarian): 5.28% (active) | growth (OVCAR-5 ovarian): 45.7% | growth (OVCAR-4 ovarian): -14.4% (active) | growth (SK-OV-3 ovarian): -57.4% (active) | growth (IGROV1 ovarian): 8.97% (active) | growth (OVCAR-3 ovarian): -55.3% (active) | growth (HS 578T breast): -15.3% (active) | growth (NCI/ADR-RES ovarian): -28.7% (active)

Cc1ccc(C(=O)C[n+]2cccc3c4ccccc4ccc32)cc1
growth (RPMI-8226 leukemia): 4.63% (active) | growth (OVCAR-8 ovarian): 22.5% | growth (OVCAR-5 ovarian): 31.3% | growth (OVCAR-4 ovarian): 21.1% | growth (SK-OV-3 ovarian): 33.9% | growth (IGROV1 ovarian): 30.9% | growth (OVCAR-3 ovarian): 30.3% | growth (HS 578T breast): 27.6% | growth (NCI/ADR-RES ovarian): 80.9%

COc1ccc(-c2nc3ccccc3n2CC(=O)N=Nc2c(O)[nH]c3ccc(Br)cc23)cc1
growth (SR leukemia): 7.92% (active) | growth (OVCAR-8 ovarian): 71.1% | growth (OVCAR-5 ovarian): 113% | growth (OVCAR-4 ovarian): 91.3% | growth (SK-OV-3 ovarian): 96.8% | growth (IGROV1 ovarian): 60.3% | growth (OVCAR-3 ovarian): 48.7% | growth (HS 578T breast): 68.7% | growth (NCI/ADR-RES ovarian): 78.9%

CCC(=O)c1c2c(c3ccc4c5ccccc5ccc4n13)C(=O)c1ccccc1C2=O
growth (SR leukemia): 71.8% | growth (OVCAR-8 ovarian): 96.1% | growth (OVCAR-5 ovarian): 122% | growth (OVCAR-4 ovarian): 88.2% | growth (SK-OV-3 ovarian): 105% | growth (IGROV1 ovarian): 75.6% | growth (OVCAR-3 ovarian): 75.9% | growth (HS 578T breast): 96.7% | growth (NCI/ADR-RES ovarian): 90.8%

CC1CCc2c(sc3nc(SCC(=O)c4cccc([N+](=O)[O-])c4)n(-c4ccccc4)c(=O)c23)C1 (stereo not drawn)
growth (RPMI-8226 leukemia): 84.1% | growth (OVCAR-8 ovarian): 38.6% | growth (OVCAR-5 ovarian): 94.2% | growth (OVCAR-4 ovarian): 98% | growth (SK-OV-3 ovarian): 98.8% | growth (IGROV1 ovarian): 74.8% | growth (OVCAR-3 ovarian): 111% | growth (HS 578T breast): 94.7% | growth (NCI/ADR-RES ovarian): 65%

COc1sc(/C=N/NC(=O)c2[nH]c3ccc(Br)cc3c2-c2ccccc2)cc1Cl
growth (SR leukemia): 11.1% | growth (OVCAR-8 ovarian): -30.4% (active) | growth (OVCAR-5 ovarian): -29.3% (active) | growth (OVCAR-4 ovarian): 29.9% | growth (SK-OV-3 ovarian): 12.1% | growth (IGROV1 ovarian): -41.1% (active) | growth (OVCAR-3 ovarian): 4.74% (active) | growth (HS 578T breast): 7.66% (active) | growth (NCI/ADR-RES ovarian): -48.7% (active)

N#Cc1cc(-c2ccc3ncnc(N4CCc5cc(F)c(Cl)cc54)c3c2)cnc1N
growth (RPMI-8226 leukemia): 28.2% | growth (OVCAR-8 ovarian): 44.3% | growth (OVCAR-5 ovarian): 55.2% | growth (OVCAR-4 ovarian): 29.5% | growth (SK-OV-3 ovarian): 64.3% | growth (IGROV1 ovarian): -16.2% (active) | growth (OVCAR-3 ovarian): 16.6% | growth (HS 578T breast): -7.07% (active) | growth (NCI/ADR-RES ovarian): 47.2%

O=C1/C(=C/c2cnc(-c3ccccc3)s2)SC(=S)N1Cc1ccc2c(c1)OCO2
growth (SR leukemia): 67.5% | growth (OVCAR-8 ovarian): 67.6% | growth (OVCAR-5 ovarian): 99.4% | growth (OVCAR-4 ovarian): 77.5% | growth (IGROV1 ovarian): 64.2% | growth (OVCAR-3 ovarian): 97.6% | growth (HS 578T breast): 31.5% | growth (NCI/ADR-RES ovarian): 77.2%
